Experiments:
Experiment in all cases: log2 ratio of Biotin-Ahx-Ub-VS probe labelling (fragment/DMSO); higher = less target engagement (more negative = stronger competition), active = hit call of the paper (q ≤ 0.05, log2 ratio ≤ -1)
Conditions in all cases: compound concentration: 200 uM; treatment time: 3 h
[1] = target: T1, USP42 (UniProt Q9H9J4)
T1 sequence (whole entry): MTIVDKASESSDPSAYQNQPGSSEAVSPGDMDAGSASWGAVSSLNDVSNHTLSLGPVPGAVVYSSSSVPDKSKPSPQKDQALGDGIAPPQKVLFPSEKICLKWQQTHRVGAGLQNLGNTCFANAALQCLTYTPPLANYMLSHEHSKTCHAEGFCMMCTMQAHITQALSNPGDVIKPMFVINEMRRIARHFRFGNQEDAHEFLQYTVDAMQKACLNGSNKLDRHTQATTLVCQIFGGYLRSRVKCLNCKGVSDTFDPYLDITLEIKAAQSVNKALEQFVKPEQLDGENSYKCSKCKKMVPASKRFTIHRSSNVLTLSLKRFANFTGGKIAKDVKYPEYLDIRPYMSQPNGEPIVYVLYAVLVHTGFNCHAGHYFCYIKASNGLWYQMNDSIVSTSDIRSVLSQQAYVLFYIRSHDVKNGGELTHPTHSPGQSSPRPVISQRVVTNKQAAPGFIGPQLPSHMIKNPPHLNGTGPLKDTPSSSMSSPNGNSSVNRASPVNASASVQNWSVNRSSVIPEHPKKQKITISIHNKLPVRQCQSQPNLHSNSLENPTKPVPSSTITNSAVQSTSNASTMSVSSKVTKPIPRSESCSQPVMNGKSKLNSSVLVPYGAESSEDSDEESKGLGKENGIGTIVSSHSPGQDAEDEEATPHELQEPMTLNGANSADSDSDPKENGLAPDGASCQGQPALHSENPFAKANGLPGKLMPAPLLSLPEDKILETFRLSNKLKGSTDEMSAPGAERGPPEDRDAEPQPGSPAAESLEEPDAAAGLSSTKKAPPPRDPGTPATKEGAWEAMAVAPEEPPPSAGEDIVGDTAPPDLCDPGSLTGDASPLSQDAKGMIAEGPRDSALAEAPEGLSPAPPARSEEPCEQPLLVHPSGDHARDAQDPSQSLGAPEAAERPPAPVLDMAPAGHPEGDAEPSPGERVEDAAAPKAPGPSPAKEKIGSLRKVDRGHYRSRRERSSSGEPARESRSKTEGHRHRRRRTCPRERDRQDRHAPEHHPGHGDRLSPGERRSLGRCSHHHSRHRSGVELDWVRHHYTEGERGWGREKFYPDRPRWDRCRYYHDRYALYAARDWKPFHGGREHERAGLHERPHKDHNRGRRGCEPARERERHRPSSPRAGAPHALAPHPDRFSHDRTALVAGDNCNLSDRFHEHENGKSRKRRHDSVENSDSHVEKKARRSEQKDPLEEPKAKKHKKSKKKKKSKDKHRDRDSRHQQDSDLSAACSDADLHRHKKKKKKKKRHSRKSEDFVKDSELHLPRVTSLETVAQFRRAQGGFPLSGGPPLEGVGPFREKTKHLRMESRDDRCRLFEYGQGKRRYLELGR
Outline: (§1)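 Labelling with Biotin-Ahx-Ub-VS (0.5 µM final, 1 h) followed a 3 h triplicate treatment of HEK293T lysate (495 µg per sample, Tris/CHAPS/IGEPAL buffer with protease inhibitors) with fragment at 200 µM or vehicle. Labelled DUBs were NeutrAvidin-enriched, digested with LysC and trypsin, and run by diaPASEF LC-MS/MS. The values, average log2 fragment/vehicle ratios by unpaired t-test, come from global-median-normalised Spectronaut label-free quantities. Proteins with ≥2 unique peptides were used.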

[2] = target: USP46 (UniProt P62068)
Chain of USP46 (P62068 whole entry): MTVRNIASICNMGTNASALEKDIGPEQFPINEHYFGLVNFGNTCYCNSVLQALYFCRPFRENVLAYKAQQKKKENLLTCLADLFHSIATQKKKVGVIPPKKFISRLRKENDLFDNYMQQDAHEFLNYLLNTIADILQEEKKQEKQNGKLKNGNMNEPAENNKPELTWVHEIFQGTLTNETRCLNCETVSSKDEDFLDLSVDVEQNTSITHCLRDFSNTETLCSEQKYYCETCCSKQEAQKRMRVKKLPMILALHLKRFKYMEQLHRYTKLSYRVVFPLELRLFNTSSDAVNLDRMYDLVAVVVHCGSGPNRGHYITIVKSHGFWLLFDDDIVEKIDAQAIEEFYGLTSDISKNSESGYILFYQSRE
Outline: as §1

[3] = target: T2, USP47 (UniProt Q96K76)
T2 sequence (whole entry): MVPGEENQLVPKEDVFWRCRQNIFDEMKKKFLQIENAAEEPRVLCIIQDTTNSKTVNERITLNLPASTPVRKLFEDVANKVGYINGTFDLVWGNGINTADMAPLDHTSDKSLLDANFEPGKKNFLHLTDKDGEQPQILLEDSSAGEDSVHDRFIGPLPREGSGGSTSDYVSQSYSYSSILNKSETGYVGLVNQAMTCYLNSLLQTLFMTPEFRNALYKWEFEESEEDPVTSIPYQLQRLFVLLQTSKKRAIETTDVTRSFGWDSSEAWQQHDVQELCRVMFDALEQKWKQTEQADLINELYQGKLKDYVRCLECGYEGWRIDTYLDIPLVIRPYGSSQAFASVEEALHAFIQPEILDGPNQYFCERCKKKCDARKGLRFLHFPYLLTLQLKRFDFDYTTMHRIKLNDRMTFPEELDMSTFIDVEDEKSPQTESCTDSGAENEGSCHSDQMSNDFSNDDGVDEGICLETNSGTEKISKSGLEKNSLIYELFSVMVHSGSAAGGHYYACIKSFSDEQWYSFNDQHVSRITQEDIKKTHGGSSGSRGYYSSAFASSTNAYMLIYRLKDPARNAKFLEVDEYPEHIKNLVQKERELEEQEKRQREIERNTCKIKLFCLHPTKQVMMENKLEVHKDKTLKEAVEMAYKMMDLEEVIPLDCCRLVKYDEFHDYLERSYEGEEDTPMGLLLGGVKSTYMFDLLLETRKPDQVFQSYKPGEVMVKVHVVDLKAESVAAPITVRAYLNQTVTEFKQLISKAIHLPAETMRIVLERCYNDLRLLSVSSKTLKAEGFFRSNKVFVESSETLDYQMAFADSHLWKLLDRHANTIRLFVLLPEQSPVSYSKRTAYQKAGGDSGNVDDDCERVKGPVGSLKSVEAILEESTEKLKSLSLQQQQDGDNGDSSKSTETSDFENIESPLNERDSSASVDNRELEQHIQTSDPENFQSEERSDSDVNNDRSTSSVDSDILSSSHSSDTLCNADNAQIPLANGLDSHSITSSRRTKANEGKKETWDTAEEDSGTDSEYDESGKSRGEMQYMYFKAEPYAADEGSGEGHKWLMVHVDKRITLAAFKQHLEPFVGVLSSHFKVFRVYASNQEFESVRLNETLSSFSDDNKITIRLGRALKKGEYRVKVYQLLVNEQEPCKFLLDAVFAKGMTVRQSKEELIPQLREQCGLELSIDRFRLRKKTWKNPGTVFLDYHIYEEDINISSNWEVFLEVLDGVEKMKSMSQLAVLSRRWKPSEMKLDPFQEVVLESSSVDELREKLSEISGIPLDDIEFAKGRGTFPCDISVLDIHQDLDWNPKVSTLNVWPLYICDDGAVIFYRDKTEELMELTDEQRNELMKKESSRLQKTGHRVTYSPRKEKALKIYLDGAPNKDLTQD
Outline: as §1

[4] = target: T3, USP48 (UniProt Q86UV5)
T3 sequence (whole entry): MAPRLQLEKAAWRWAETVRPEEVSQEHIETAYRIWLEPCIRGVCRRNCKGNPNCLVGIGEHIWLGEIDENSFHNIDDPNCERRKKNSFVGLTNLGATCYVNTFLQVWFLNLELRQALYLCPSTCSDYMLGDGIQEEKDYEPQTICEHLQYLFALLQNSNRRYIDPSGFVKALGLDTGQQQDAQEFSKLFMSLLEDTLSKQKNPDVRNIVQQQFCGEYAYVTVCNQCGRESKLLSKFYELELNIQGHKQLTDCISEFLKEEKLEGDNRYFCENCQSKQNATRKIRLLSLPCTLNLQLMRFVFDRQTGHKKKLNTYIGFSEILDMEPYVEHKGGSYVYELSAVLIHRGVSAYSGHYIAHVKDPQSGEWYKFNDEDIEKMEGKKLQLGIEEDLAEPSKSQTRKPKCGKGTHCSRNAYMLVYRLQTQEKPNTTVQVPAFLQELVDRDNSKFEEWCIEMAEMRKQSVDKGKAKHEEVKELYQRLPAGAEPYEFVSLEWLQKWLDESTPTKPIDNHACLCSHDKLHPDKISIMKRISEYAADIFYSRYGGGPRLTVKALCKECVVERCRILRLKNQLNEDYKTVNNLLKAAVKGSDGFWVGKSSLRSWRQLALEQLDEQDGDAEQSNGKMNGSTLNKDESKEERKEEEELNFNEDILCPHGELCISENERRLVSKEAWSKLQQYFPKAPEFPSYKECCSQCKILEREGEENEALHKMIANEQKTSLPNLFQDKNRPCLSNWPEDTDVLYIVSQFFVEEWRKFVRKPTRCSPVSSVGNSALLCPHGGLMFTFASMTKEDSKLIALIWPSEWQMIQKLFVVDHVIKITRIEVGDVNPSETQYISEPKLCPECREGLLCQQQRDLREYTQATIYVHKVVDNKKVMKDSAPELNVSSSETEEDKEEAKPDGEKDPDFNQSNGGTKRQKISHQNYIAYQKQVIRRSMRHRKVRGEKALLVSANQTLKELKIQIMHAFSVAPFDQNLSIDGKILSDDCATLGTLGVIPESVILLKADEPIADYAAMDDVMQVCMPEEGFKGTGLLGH
Outline: as §1

[5] = target: T4, USP5 (UniProt P45974)
T4 sequence (whole entry): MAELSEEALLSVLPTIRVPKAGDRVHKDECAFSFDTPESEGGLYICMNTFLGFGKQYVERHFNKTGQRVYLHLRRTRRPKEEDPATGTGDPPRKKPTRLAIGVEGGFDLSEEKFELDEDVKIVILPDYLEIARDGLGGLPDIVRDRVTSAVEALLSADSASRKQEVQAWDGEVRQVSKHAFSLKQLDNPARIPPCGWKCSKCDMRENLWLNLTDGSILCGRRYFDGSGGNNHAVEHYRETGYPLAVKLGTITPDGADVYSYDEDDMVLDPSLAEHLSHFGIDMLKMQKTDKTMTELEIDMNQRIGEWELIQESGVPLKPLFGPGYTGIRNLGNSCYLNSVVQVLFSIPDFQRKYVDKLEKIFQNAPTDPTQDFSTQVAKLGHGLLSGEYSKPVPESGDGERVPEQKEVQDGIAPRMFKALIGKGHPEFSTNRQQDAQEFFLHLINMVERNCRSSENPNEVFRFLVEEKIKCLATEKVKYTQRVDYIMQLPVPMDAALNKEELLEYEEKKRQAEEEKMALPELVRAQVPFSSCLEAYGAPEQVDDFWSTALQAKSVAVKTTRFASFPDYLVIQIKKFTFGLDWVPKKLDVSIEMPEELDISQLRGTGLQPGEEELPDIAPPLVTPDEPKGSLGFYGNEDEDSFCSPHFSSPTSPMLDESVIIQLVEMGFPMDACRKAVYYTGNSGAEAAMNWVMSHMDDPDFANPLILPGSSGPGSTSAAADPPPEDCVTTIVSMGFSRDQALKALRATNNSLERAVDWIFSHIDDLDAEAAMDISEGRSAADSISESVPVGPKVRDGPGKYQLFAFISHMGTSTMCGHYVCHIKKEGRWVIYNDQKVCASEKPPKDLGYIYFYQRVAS
Outline: as §1

[6] = target: USP54 (UniProt Q70EL1)
Chain of USP54 (Q70EL1 whole entry): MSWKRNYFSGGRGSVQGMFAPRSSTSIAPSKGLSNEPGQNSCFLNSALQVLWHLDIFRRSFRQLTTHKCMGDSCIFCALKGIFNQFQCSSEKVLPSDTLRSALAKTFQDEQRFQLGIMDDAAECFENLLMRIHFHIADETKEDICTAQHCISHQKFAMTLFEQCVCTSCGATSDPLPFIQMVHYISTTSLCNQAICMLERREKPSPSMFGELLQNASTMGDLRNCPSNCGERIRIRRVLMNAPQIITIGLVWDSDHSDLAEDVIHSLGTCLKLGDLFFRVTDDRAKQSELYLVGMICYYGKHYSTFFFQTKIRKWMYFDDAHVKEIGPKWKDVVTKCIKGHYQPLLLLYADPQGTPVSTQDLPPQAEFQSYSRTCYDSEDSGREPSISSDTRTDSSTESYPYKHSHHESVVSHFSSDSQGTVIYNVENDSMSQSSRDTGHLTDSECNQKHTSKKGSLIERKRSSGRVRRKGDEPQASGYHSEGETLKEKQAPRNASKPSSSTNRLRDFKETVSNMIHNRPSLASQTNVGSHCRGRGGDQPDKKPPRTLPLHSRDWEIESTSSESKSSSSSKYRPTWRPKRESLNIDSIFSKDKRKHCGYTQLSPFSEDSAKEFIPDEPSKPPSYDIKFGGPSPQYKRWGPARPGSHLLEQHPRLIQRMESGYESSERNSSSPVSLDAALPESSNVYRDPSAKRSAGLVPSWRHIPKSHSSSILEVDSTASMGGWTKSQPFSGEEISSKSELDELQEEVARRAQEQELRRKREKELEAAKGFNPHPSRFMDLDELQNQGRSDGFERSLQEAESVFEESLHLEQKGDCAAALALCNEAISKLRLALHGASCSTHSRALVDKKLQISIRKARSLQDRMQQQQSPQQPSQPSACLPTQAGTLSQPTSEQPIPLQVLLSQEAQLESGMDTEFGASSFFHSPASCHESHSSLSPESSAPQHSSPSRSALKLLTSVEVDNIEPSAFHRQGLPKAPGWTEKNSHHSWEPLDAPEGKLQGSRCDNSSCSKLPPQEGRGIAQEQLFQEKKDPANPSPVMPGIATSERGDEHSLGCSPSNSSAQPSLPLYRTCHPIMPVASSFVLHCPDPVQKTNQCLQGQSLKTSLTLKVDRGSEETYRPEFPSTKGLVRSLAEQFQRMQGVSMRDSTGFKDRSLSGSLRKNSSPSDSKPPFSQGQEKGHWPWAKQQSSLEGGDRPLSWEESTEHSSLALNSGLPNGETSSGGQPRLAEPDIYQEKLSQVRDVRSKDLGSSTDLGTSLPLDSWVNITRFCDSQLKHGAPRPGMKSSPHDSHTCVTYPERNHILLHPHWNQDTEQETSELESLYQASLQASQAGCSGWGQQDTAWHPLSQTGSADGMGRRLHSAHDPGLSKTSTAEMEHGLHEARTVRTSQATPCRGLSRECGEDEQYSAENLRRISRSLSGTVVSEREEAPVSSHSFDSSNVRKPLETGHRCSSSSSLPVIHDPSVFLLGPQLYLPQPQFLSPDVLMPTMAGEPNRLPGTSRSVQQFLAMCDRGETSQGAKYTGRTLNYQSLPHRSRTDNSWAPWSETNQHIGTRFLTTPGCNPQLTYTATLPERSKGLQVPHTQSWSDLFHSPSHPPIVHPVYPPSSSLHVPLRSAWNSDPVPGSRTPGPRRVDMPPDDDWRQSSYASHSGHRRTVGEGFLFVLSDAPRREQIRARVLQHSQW
Outline: as §1

[7] = target: USP7 (UniProt Q93009)
Chain of USP7 (Q93009 whole entry, looked up): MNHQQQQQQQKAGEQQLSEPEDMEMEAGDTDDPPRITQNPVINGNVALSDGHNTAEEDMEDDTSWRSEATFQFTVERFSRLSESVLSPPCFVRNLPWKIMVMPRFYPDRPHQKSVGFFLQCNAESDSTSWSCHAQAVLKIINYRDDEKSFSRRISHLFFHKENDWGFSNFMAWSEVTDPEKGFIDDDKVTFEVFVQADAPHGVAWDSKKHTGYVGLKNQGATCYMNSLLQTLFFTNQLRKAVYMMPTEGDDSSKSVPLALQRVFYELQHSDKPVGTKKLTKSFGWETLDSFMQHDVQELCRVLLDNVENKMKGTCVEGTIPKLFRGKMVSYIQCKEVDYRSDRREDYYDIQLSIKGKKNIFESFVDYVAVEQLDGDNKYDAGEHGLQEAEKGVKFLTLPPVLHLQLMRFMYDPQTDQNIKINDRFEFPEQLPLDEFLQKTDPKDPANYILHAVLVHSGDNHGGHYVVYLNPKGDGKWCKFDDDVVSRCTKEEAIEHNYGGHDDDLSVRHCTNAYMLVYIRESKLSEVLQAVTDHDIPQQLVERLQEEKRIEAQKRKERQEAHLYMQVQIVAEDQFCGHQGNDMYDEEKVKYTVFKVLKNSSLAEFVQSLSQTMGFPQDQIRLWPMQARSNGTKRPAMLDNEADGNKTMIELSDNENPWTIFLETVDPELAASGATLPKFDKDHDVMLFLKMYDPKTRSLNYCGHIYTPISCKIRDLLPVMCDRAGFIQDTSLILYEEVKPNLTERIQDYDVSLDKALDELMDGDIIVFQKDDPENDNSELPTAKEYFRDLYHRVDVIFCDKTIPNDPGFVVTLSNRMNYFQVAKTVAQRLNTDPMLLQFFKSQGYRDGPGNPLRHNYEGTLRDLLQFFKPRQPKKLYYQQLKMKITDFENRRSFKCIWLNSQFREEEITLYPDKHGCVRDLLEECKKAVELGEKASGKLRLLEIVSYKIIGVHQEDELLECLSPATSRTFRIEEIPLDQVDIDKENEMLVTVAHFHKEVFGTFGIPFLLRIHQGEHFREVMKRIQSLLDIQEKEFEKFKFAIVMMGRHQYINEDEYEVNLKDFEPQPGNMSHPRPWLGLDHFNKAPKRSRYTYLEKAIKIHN
Outline: as §1

[8] = target: T5, USP8 (UniProt P40818)
T5 sequence (whole entry): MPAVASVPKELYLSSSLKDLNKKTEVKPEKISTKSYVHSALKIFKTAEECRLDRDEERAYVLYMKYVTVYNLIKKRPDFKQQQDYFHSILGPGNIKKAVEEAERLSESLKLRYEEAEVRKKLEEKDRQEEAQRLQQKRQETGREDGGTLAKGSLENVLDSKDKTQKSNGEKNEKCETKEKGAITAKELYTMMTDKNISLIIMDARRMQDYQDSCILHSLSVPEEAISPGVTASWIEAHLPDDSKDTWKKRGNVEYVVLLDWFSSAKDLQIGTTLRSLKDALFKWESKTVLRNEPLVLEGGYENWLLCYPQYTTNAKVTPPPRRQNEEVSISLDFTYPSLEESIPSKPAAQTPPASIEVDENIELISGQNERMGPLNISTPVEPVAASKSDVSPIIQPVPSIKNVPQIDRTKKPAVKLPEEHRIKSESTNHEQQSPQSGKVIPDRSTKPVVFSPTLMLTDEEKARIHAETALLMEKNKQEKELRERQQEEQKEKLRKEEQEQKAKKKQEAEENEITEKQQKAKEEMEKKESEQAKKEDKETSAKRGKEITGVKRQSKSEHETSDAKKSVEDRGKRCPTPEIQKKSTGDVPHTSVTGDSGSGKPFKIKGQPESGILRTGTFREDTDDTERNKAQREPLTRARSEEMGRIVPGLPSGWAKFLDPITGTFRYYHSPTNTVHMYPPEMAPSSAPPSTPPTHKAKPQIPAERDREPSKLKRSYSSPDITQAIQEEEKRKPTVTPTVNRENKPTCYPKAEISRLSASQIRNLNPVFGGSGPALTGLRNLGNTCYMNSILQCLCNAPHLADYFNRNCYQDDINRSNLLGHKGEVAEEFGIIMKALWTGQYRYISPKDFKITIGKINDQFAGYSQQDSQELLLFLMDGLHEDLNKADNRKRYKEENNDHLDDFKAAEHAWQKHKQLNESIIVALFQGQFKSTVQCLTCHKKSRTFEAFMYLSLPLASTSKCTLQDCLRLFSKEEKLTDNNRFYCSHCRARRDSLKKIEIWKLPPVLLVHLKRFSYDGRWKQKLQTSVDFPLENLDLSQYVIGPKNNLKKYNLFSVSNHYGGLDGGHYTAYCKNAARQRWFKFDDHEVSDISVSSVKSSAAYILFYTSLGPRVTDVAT
Outline: as §1

[9] = target: USP9X (UniProt Q93008)
Outline: as §1

[10] = target: UniProt O00487
Chain of UniProt O00487 (O00487 whole entry): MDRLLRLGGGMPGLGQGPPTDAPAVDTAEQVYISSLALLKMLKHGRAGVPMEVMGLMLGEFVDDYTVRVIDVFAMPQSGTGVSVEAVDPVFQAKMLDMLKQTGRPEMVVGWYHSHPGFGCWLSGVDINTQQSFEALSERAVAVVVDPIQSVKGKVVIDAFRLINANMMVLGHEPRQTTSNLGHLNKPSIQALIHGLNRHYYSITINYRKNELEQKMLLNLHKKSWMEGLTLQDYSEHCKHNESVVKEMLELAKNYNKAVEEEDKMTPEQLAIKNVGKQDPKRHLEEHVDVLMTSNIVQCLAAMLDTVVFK
Outline: as §1

Measured: log2 ratio of Biotin-Ahx-Ub-VS probe labelling

Cc1cccc(NC(=O)[C@@H]2CCCN2C(=O)CCl)n1
inactive: [1] 0.315 | [2] -0.247 | [3] -0.448 | [4] -0.474 | [5] 0.305 | [6] 0.236 | [7] -0.502 | [8] -0.358 | [9] -0.337 | [10] -0.177

Source: the supplement of paper PMC11732987, “Enantioselective OTUD7B fragment discovery through chemoproteomics screening and high-throughput optimisation” (Communications Chemistry, 2025)
